Source: the supplement of paper PMC6897291

System: RIVA
Assay: growth inhibition by drug plus 177Lu-lilotomab satetraxetan (1 - RLU/untreated control) (fraction); higher = stronger inhibition
Settings: 177Lu-lilotomab satetraxetan 0.5 ug/ml
Experimental: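 RIVA (RI-1) ABC-DLBCL cells were pretreated or not for 18 h with 0.5 ug/ml 177Lu-lilotomab satetraxetan (600 MBq/mg), washed and seeded (3000 cells/well) on 384-well plates pre-printed with the Selleck Cambridge Cancer Compound library. Viability was read by RealTime-Glo luminescence on days 3-6 after seeding. Effect = 1 - RLU/mean RLU of the 48 untreated no-drug control wells per plate; Bliss score = (M-E)/(1-Fa).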

| Structure (SMILES) | growth inhibition by drug plus 177Lu-lilotomab satetraxetan (10 nM, time (day): 3) | growth inhibition by drug plus 177Lu-lilotomab satetraxetan (10 nM, time (day): 4) | growth inhibition by drug plus 177Lu-lilotomab satetraxetan (10 nM, time (day): 5) | growth inhibition by drug plus 177Lu-lilotomab satetraxetan (10 nM, time (day): 6) | growth inhibition by drug plus 177Lu-lilotomab satetraxetan (100 nM, time (day): 3) | growth inhibition by drug plus 177Lu-lilotomab satetraxetan (100 nM, time (day): 4) | growth inhibition by drug plus 177Lu-lilotomab satetraxetan (100 nM, time (day): 5) | growth inhibition by drug plus 177Lu-lilotomab satetraxetan (100 nM, time (day): 6) |
| --- | --- | --- | --- | --- | --- | --- | --- | --- |
| CC(C)C[C@@H](C(=O)N[C@H](C(=O)OC1CCCC1)c1ccccc1)[C@H](O)C(=O)NO [Tosedostat (CHR2797)] | 0.571 | 0.596 | 0.613 | 0.62 | 0.559 | 0.591 | 0.602 | 0.604 |
| COc1ccc(-c2ccc3c(N4CCOCC4)nc(N4C[C@@H](C)O[C@@H](C)C4)nc3n2)cc1CO | 0.514 | 0.598 | 0.603 | 0.621 | 0.475 | 0.552 | 0.55 | 0.529 |
| CS(=O)(=O)N1CCN(Cc2cc3nc(-c4cccc5[nH]ncc45)nc(N4CCOCC4)c3s2)CC1 | 0.351 | 0.467 | 0.488 | 0.493 | 0.532 | 0.5 | 0.486 | 0.45 |
| O=c1cc(-c2cccc3c2Sc2ccccc2S3)oc(N2CCOCC2)c1 | 0.36 | 0.504 | 0.522 | 0.526 | 0.335 | 0.399 | 0.405 | 0.382 |
| CN(c1ncccc1CNc1nc(Nc2ccc3c(c2)CC(=O)N3)ncc1C(F)(F)F)S(C)(=O)=O | 0.592 | 0.636 | 0.671 | 0.663 | 0.458 | 0.565 | 0.566 | 0.569 |
